Consider 38 molecules from the supplement of paper PMC5641865, “A screen for kinase inhibitors identifies antimicrobial imidazopyridine aminofurazans as specific inhibitors of the Listeria monocytogenes PASTA kinase PrkA” (The Journal of Biological Chemistry, 2017).

± gives the standard deviation of the averaged measurements.
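Also: End-point A600 read in BHI broth at 37 °C with 2% DMSO, inhibition computed as (1 − OD with compound plus ceftriaxone ÷ OD with ceftriaxone only) × 100.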

The subject of this test is Listeria monocytogenes 10403S. The test can be described thus: growth inhibition relative to ceftriaxone-alone control; higher = stronger potentiation of ceftriaxone growth inhibition. As to conditions: 10 µM; ceftriaxone 1 ug/ml; 12 h.
On to `NS(=O)(=O)c1cccc(-c2ccc3c(NC(=O)C4CC4)n[nH]c3c2)c1`, for which the growth inhibition turned out to be 0.81 ± 3.7%.

Regarding `COc1cc(/C=N/Nc2ncnc3c2cnn3C(C)C)ccc1O`, the growth inhibition was -1.18 ± 2.2%.

Take `c1cc(-c2cnn3nc(N4CCOCC4)ccc23)nc(NC2CC2)n1`: the growth inhibition is -1.92 ± 0.84%.

`O=C1Nc2ccccc2C1=C1CCc2cc(O)ccc21`: the growth inhibition turned out to be 7.57 ± 3.2%.

On to `C=CC(=O)Nc1cccc(Oc2nc(Nc3ccc(N4CCN(C)CC4)cc3OC)ncc2Cl)c1`, for which the growth inhibition was -1.74 ± 9.7%.

Consider `CC1=C(C(=O)Nc2ccc3[nH]ncc3c2)C(c2ccc(Cl)c(Cl)c2)CC(=O)N1` (stereo not drawn), for which the growth inhibition was -13 ± 9.9%.

`CNC(=O)c1cncc(/C=C/c2c(C)cccc2C)c1`: the growth inhibition was -1.2 ± 3.7%.

In the case of `CN(C)CCNC(=O)Nc1ccc(N(C)c2ccnc(Nc3ccc(CS(C)(=O)=O)cc3)n2)cc1`, the growth inhibition is -2.69 ± 2%.

Turning to `NC(=O)Nc1cc(-c2cccc(F)c2)sc1C(=O)N[C@H]1CCCNC1`, the growth inhibition is 16.7 ± 12%.

On to `O=c1cc(N2CCOCC2)oc2c(-c3ccccc3)cccc12`, for which the growth inhibition turned out to be 27.4 ± 29%.

On to `OCCn1cc(-c2cnc3nnn(Cc4ccc5ncccc5c4)c3n2)cn1`, for which the growth inhibition was found to be 22.9 ± 24%.

Consider `c1cnn2ncc(-c3ccnc(NCCCN4CCOCC4)n3)c2c1`, for which the growth inhibition was -2.97 ± 0.54%.

`COc1cc(C=NNc2ncnc3c2cnn3-c2ccccc2)ccc1O`: the growth inhibition worked out at 3.9 ± 5.4%.

With `CN1CCC(n2cnc(-c3ccc(F)cc3)c2-c2ccnc(Nc3ccccc3)n2)CC1`, the growth inhibition was -8.92 ± 3.6%.

As to `O=c1cc(-c2cccc3c2Sc2ccccc2S3)oc(N2CCOCC2)c1`, the growth inhibition was determined as 86.2 ± 1.3%.

As to `COc1cc(OC)c(/C=C/S(=O)(=O)Cc2ccc(OC)c(NCC(=O)O)c2)c(OC)c1`, the growth inhibition amounted to 4.69 ± 0.45%.

For `CCS(=O)(=O)c1ccc(OC)c(Nc2ncc(-c3cccc(F)c3)o2)c1`, the growth inhibition amounted to 2.54 ± 2.8%.

Consider `CN(C)CCCn1c(-c2nonc2N)nc2cnccc21`, for which the growth inhibition was -5.31 ± 2.5%.

In the case of `CNC(=O)c1cncc(/C=C/c2ccccc2C)c1`, the growth inhibition was determined as 25.3 ± 14%.

Take `NC(=O)c1cccc(Nc2nccc(Nc3cccc(F)c3)n2)c1`: the growth inhibition is -4.52 ± 12%.

In the case of `O=C(NCC1CC1)c1ccc(-c2cccc(C(=O)NC3CC3)c2)cc1`, the growth inhibition is -0.0355 ± 1.1%.

In the case of `Nc1ccc(C#Cc2cncnc2Nc2ccc(OCc3cccc(F)c3)c(Cl)c2)cc1`, the growth inhibition is -6.22 ± 2.5%.

For the molecule `CN1CCN(c2ccc3nc(-c4c(N)c5c(F)cccc5[nH]c4=O)[nH]c3c2)CC1` [Dovitinib (TKI-258)], the growth inhibition amounted to 1.47 ± 0.1%.

Take `[O-][S+]1CCN(Cc2ccc(-c3ccc4ncnc(Nc5ccc(OCc6cccc(F)c6)c(Cl)c5)c4c3)o2)CC1`: the growth inhibition was -4.71 ± 1.9%.

With `c1ccc(Nc2ncc(-c3ccccc3)o2)cc1`, the growth inhibition was 2.45 ± 0.39%.

As for `COc1cc2c(Oc3ccc4[nH]c(C)cc4c3F)ncnc2cc1OCCCN1CCCC1` [Cediranib (AZD2171)], the growth inhibition turned out to be 46 ± 7.5%.

Take `Cc1ccc(-n2nc(C(C)(C)C)cc2NC(=O)Nc2ccc(OCCN3CCOCC3)c3ccccc23)cc1` [BIRB 796 (Doramapimod)]: the growth inhibition came out at 10.5 ± 14%.

Turning to `FC(F)(F)c1cccc(Nc2nccc(-c3cnn4nc(-c5ccccc5)ccc34)n2)c1`, the growth inhibition is -7.85 ± 2.6%.

For `O=C1NC(=O)C(c2ccc(Cl)cc2)=C1Nc1ccc(Cl)c(C(=O)O)c1`, the growth inhibition was found to be 6.2 ± 5.4%.

For `O=C1NC(=O)C(c2cccc(Cl)c2)=C1Nc1ccc(O)c(Cl)c1`, the growth inhibition is -7.55 ± 15%.

In the case of `FC(F)c1nc2ccccc2n1-c1nc(N2CCOCC2)nc(N2CCOCC2)n1`, the growth inhibition was determined as 19.6 ± 15%.

`NC1(Cc2ccc(Cl)cc2)CCN(c2ncnc3[nH]ccc23)CC1`: the growth inhibition amounted to 35 ± 20%.

Regarding `Nc1nonc1-c1nc2cnccc2n1C1CCCCC1`, the growth inhibition was 12.4 ± 3.9%.

Turning to `CCn1c(-c2nonc2N)nc2cnc(Oc3cccc(NC(=O)c4ccc(OCCN5CCOCC5)cc4)c3)cc21`, the growth inhibition turned out to be 0.09 ± 1.7%.

With `Fc1ccc(-c2c(-c3ccncc3)nc3n2CCS3)cc1`, the growth inhibition was -6.65 ± 12%.

On to `Nc1ccc(-c2ccc3ncc4ccc(=O)n(-c5cccc(C(F)(F)F)c5)c4c3c2)cn1` [Torin 2], for which the growth inhibition was -20 ± 12%.

On to `Clc1ccc(C2(c3ccc(-c4cn[nH]c4)cc3)CCNCC2)cc1`, for which the growth inhibition is 100 ± 1.4%.

For the molecule `COc1cc(N2CCN(C(C)C)CC2)ccc1Nc1nc(Nc2cccc3ncccc23)c2cc[nH]c2n1`, the growth inhibition was -2.19 ± 2.3%.
